Screening data: PubChem, National Center for Advancing Translational Sciences (NCATS)
Sampled rows, rich in hits. Any-hit rate of the full collection: about 2.8%.
POLB inh = inhibitors of human DNA polymerase beta. P06746. AID 485314. Potency, µM (top dose mostly 114 µM), usual class: inhibitors. actives 1.3% (n = 340,000). Pol beta primer extension/strand displacement, fluorescence kinetic
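Pol beta (10 nM) was preincubated with compound for 15 min at room temperature. The reaction was then started with 50 nM substrate and read immediately and after a further 10 min at room temperature.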
PI5P4K alpha inh = PI5P4K alpha (human) kinase inhibition. max response, %. PI5P4Kalpha enzyme, ADP-Glo luminescence, 60 min; hits give low values. AID 652105. actives 1.2% (n = 330,000). P48426; active means max response of -50% or lower; inconclusive means between -30% and -50%; inactive means -30% or higher; further: value at the top dose of about 77 µM
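Enzyme plus substrate dispensed, test compounds pinned in, then ATP (5 microM final) added. After 60 min at RT, ADP-Glo reagent 1 for 45 min and reagent 2 for 30 min preceded luminescence imaging.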
Pol iota inh = DNA polymerase iota (human) inhibition | actives 1% (n = 390,000) | Pol iota fluorescent replication assay, 10 min | Potency, µM (doses to about 115 µM), most hits filed as inhibitors | Q9UNA4
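Pol iota at 10 nM preincubated 15 min with compounds at room temperature; reaction started with fluorescent substrate, 50 nM final. Fluorescence read kinetically at 0 and 10 min; buffer-only wells as negative control.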
Pol eta inh = inhibitors of human DNA polymerase eta. Q9Y253. recombinant Pol eta, fluorescent DNA replication assay. Potency, µM (top dose mostly 114 µM), most hits filed as inhibitors. actives 1.2% (n = 390,000). AID 588591
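Pol eta at 10 nM preincubated with compounds 15 min at room temperature; reaction started with fluorescent substrate (50 nM final) and read kinetically at 0 and 10 min.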
WRN helicase inh = inhibitors of human WRN helicase; Q14191; WRN helicase unwinding, fluorescent forked duplex, kinetic; Potency, µM (doses to about 114 µM), hits mostly inhibitors; actives 0.46% (n = 360,000); AID 651768; further: nearly all actives have a fitted effect of over 55% in size
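Screening of the MLSMR collection measured strand separation of a quenched forked DNA duplex (100 nM) by 20 nM WRN with 2 mM ATP, all final. Compounds were preincubated with enzyme 15 min at room temperature.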
POLK inh = inhibitors of human DNA polymerase kappa; purified Pol kappa, fluorescent DNA synthesis assay, 10 min; Potency, µM (titrated, usually from 107 µM), hits mostly inhibitors; actives 0.53% (n = 400,000)
Target sequence (Q9UBT6 whole entry, looked up): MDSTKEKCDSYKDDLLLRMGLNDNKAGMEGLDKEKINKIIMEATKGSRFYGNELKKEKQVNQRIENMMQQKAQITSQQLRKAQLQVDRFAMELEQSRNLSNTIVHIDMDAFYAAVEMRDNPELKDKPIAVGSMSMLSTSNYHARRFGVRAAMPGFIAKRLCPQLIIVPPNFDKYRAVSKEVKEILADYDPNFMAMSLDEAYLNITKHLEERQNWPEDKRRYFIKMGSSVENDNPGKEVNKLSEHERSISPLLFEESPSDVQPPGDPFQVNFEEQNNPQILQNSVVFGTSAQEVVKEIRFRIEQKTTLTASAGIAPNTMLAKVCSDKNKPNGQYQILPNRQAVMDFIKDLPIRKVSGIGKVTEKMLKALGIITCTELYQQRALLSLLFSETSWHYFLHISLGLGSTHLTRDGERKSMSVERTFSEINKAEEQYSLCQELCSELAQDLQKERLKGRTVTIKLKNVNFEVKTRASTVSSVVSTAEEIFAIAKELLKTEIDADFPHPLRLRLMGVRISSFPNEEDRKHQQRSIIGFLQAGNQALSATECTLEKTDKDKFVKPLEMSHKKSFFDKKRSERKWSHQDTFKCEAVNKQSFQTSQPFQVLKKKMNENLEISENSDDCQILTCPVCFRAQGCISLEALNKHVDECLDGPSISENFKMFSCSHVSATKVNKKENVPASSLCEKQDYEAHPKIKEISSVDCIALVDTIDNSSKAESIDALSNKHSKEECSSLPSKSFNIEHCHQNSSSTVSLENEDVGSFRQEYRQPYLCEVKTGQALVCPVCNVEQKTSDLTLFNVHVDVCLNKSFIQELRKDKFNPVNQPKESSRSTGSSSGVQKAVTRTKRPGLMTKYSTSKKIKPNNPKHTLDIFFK
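Enzyme at 10 nM met test compounds for 15 min at room temperature. Substrate addition (50 nM final) began the reaction, which was monitored by fluorescence at 0 and 10 min.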
Of the large screens only hits and unclear results are named; the others gave an inactive call. Unless noted, the call rests on the fitted dose curve; in most records, active means well fitted curve in the direction sought with a large enough effect; inconclusive means small, poorly fitted or top-dose-only effect, or another doubt; inactive means no such curve, though single readings can be large; an effect the other way counts as inactive or inconclusive.

COc1ccc(OC)c(NC(=O)N2CCC(CN3CCCCC3)CC2)c1	none (no result: PI5P4K alpha inh, WRN helicase inh)
Cc1ccc(CNC(=O)c2cnc(N(C)C)nc2)cc1	none (no result: PI5P4K alpha inh, Pol eta inh, WRN helicase inh)
COc1cccc(Cn2cnc3c(cnn3C(C)(C)C)c2=O)c1	none (no result: POLB inh, PI5P4K alpha inh, Pol eta inh, WRN helicase inh)
O=C1c2ccccc2-c2onc3ccc(NCCCn4ccnc4)c1c23	POLB inh 25µM, Pol iota inh inconclusive, Pol eta inh 79µM, WRN helicase inh 32µM, POLK inh 20µM (no result: PI5P4K alpha inh)
N#CC(C#N)=C1C=CC=CN1/C(=C\c1ccco1)C(=O)c1ccccc1	WRN helicase inh 17.8µM
Cn1c(N)c(C(=O)COC(=O)CNC(=O)c2ccccc2)c(=O)n(C)c1=O	none (no result: POLB inh)
Cc1cc(C(F)(F)F)c2c(n1)sc1c(O)cc(=O)[nH]c12	Pol iota inh 3.2µM, POLK inh 71µM (no result: PI5P4K alpha inh)
CC12CCC(C(N)=O)(c3nc4ccccc4nc31)C2(C)C (stereo not given)	POLB inh 89µM
COCCn1cnc2c(c1=O)c1nc3ccccc3nc1n2/N=C/c1ccco1	none
C#CCOCCOCCOCCNc1nc(N2CCOCC2)nc(N2CCN(C(=O)CCCCCCCCCCNC(=O)[C@H](CO)n3cc(CCCCCN)nn3)CC2)n1	none (no result: POLB inh)
CC(=O)N(/N=C1\Sc2ccccc2C1=O)c1cccc(C)c1	Pol iota inh inconclusive, Pol eta inh 20µM
COC(=O)c1ccc(Cl)cc1NC(=O)N(Cc1ccc(OC)cc1)C1CCN(C(C)=O)CC1	none (no result: PI5P4K alpha inh, WRN helicase inh)
COc1cccc(OCc2nnc(SCC(=O)NCc3ccco3)n2C)c1	none
Cn1c(Sc2ccc(C(=O)O)cc2[N+](=O)[O-])nnc1-c1ccccc1	PI5P4K alpha inh -76.8, WRN helicase inh inconclusive
O=C(CCS(=O)(=O)c1ccc(Br)s1)Nc1c(F)cccc1F	none (no result: PI5P4K alpha inh, WRN helicase inh)
COc1ccc(Cl)cc1NC(=O)CSc1nc2c(oc3ccccc32)c(=O)n1Cc1ccco1	none (no result: PI5P4K alpha inh, WRN helicase inh)
CC1CCCC(C)N1C(=O)COC(=O)c1cc([N+](=O)[O-])ccc1N1CCOCC1 (stereo not given)	none (no result: POLB inh)
CCC(C(=O)NC1CCCC1)N(C(=O)c1snc(C(N)=O)c1N)c1ccc(OC)c(OC)c1 (stereo not given)	none
O=[N+]([O-])c1ccc(Cl)c(S(=O)(=O)Nc2ccc3cn[nH]c3c2)c1	none (no result: POLB inh)
CCOC(=O)N1CCC(N2Cc3cccc(C(=O)NCc4ccccc4OC)c3C2=O)CC1	none
Nc1nc(NCc2ccc(Cl)cc2)nc(NCCO)c1[N+](=O)[O-]	PI5P4K alpha inh -57.4
CCn1cc2nc(SCc3ccc(F)cc3)n(Cc3ccc(Cl)cc3)c(=O)c2n1	none (no result: PI5P4K alpha inh, WRN helicase inh)
COc1ccc(-c2cc(-c3ccccc3)c(C#N)c(SCC(=O)O)n2)cc1	none (no result: POLB inh)
Cn1c(NCc2ccccc2)nc2cc(-c3ccccc3)sc2c1=O	none (no result: POLB inh, Pol iota inh, Pol eta inh, POLK inh)
COc1ccccc1NS(=O)(=O)c1cc(NC(=O)CNC(=O)c2ccc(C)s2)ccc1Cl	Pol iota inh 79.4µM, Pol eta inh inconclusive, WRN helicase inh 56.2µM
CN1CCO/C1=C(\C(Cl)=C(Cl)Cl)[N+](=O)[O-]	none
COc1ccc(NC(=S)NCCCCCC(=O)C[N+](=O)[O-])cc1	Pol iota inh inconclusive, Pol eta inh 79.4µM
Cc1nnc(SCC(=O)Nc2sc3c(c2C#N)CCCC3)[nH]c1=O	PI5P4K alpha inh -52, Pol iota inh inconclusive, Pol eta inh inconclusive
Cc1ccc(OCC(=O)c2ccc(Cl)s2)c([N+](=O)[O-])n1	POLB inh 25µM, PI5P4K alpha inh -56, Pol iota inh inconclusive, Pol eta inh inconclusive, POLK inh inconclusive
N#Cc1c(NC(=O)c2ccc([N+](=O)[O-])o2)sc2c1CCC2	POLB inh 20µM, Pol iota inh inconclusive, Pol eta inh inconclusive, POLK inh inconclusive
CCOc1ccc(NC(=O)Cn2c(=O)cc(C)c3c(C)nn(-c4ccc(CC)cc4)c32)cc1	none (no result: PI5P4K alpha inh, WRN helicase inh)
NS(=O)(=O)c1ccc(N=Nc2c(=O)[nH]n3c(=O)c4c([nH]c23)CCCC4)cc1	PI5P4K alpha inh -62
Cn1ccc(-c2ccccc2)n1	none
COc1cccc(C2CC(c3ccc(NS(C)(=O)=O)cc3)=NN2C(=O)c2ccccc2)c1OC (stereo not given)	PI5P4K alpha inh inconclusive, Pol iota inh 89µM, Pol eta inh inconclusive
Cn1cc(-c2cc3n(n2)CCC(=O)N3CCCC(=O)NCc2ccc(F)cc2)c2ccccc21	POLB inh inconclusive (no result: PI5P4K alpha inh, WRN helicase inh)
OC(Br)C(O)C(O)N1CCCc2ccccc21 (stereo not given)	none (no result: POLB inh, PI5P4K alpha inh, Pol eta inh, WRN helicase inh)
CCCC(=O)OCC1CN(Cc2ccco2)S(=O)(=O)c2c(F)cccc2O1 (stereo not given)	Pol iota inh 71µM (no result: POLB inh)
COc1cccc(Nc2ncccc2C(=O)NCc2ccccc2)c1	POLB inh 89µM, Pol eta inh inconclusive
O=c1c2ccccc2ncn1Cc1ccc(Cl)c(Cl)c1	none
CCOC(=O)NNc1ccc2nonc2c1[N+](=O)[O-]	POLB inh 45µM, PI5P4K alpha inh -65, Pol iota inh 10µM, Pol eta inh 10µM, WRN helicase inh 50µM, POLK inh inconclusive
O=C(/C=C/c1ccc([N+](=O)[O-])cc1)NC1CC2CCC1C2 (stereo not given)	PI5P4K alpha inh -52
C/C(=N\NC(=O)c1ccccc1F)c1ccc2c(c1)Nc1ccccc1S2	none
O=C(O)CSc1nc(-c2ccc(Cl)cc2)nc2c1oc1ccccc12	POLB inh 56.2µM, Pol eta inh inconclusive
C#CCOCCOCCOCCNc1nc(N2CCN(C(=O)CCCCCCCCCCNC(=O)[C@H](CCCCN)n3cc(CCO)nn3)CC2)nc(N2CCN(C(=O)CCCCCCCCCCNC(=O)[C@H](CCCCN)n3cc(CCO)nn3)CC2)n1	PI5P4K alpha inh -67, Pol eta inh inconclusive (no result: POLB inh)
Oc1cc2ccccc2cc1-c1n[nH]c(=S)o1	POLB inh inconclusive, PI5P4K alpha inh -73.3, Pol iota inh inconclusive
O/N=C(/C[n+]1ccsc1)c1ccc(I)cc1	none (no result: POLB inh, PI5P4K alpha inh, Pol eta inh, WRN helicase inh)
COC(=O)CCCC1=CC2=CC(=O)C(C)(OC(=O)c3cccs3)C(=O)C2=CN1CCCOC(C)C (stereo not given)	Pol iota inh 25µM
N#C/C(=C\c1ccc(-c2ccc([N+](=O)[O-])cc2)o1)C(=O)Nc1nc(-c2cccs2)cs1	POLB inh inconclusive, PI5P4K alpha inh inconclusive, Pol iota inh 14µM, Pol eta inh 32µM, POLK inh inconclusive
COc1cc(/C=C2\SC(=S)N(C(C(=O)O)c3ccccc3)C2=O)ccc1O (stereo not given)	POLB inh inconclusive, Pol iota inh 28µM, Pol eta inh inconclusive, WRN helicase inh 50µM
